# Calb FLC: C. albicans growth inhibition with fluconazole, primary screen, CaCi-2 strain, Alamar Blue fluorescence. growth inhibition, % (test concentration not listed). actives 0.57% (n = 300,000). C. albicans CaCi-2 (fluconazole-resistant clinical isolate) + fluconazole, 48 h. AID 1979, 2009;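 active means growth inhibition above about 58% in most replicates, limit read from the data, passing the limit was not always enough; inconclusive means exactly half the replicates above a set limit; inactive means most replicates below a set limit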;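 further: all wells also contain fluconazole at 8 µg/ml as a sub-toxic cotreatment; 0% = median of DMSO wells and 100% = median of geldanamycin control wells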
# Mdm2 MdmX PPI: inhibitors of human Mdm2-MdmX association, primary screen, cell-based, luminescence, split luciferase, SaOS-2, uHTS; SaOS-2 split-luciferase Mdm2/MdmX complementation; inhibition, % at 8 µM; actives 3% (n = 330,000); Protein Mdm4 (Homo sapiens) + E3 ubiquitin-protein ligase Mdm2 (Homo sapiens), …;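 active means inhibition of at least 50% at 8 µM in the primary screen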
# Target sequence (O15151 whole entry, looked up): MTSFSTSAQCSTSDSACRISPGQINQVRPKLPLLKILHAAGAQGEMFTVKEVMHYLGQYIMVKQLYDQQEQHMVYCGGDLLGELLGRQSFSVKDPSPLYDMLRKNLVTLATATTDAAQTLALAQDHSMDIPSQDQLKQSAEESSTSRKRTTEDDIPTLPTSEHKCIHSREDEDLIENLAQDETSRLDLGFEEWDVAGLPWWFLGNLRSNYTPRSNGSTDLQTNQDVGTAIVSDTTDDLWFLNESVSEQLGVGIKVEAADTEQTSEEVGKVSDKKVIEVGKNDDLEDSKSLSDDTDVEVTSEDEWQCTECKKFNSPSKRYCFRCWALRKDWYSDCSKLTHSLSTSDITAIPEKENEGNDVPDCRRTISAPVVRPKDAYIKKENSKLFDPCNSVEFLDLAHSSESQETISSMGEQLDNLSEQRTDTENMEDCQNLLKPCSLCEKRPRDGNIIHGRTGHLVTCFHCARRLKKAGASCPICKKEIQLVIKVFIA
# Target sequence (Q00987 whole entry, looked up): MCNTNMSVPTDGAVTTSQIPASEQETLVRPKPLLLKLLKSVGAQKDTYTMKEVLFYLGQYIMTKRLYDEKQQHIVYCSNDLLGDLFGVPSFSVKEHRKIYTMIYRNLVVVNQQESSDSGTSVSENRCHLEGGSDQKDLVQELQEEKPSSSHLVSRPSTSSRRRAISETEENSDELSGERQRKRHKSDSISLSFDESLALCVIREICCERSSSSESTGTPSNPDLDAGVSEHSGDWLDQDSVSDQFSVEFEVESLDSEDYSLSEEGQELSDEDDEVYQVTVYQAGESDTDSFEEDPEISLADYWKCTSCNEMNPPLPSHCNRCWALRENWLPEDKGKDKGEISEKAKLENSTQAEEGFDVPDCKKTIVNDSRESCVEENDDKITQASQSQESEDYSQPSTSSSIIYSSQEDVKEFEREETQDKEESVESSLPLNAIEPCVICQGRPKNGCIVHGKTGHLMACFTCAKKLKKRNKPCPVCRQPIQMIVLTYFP
# Beta cell apopt: inhibitors of cytokine-induced beta cell apoptosis, primary screen, luminescence; actives 0.8% (n = 300,000); INS-1E cytokine-induced death, ATP luminescence, 48 h; percent of positive-control rescue, neutral wells zero; AID 435005, 2010; protection from apoptosis, % (concentration not given with the values);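 active means Every replicate reaches about 75%, or at least half do and their mean reaches it too, limit read from the data; inconclusive means At least half of replicates reach the limit but their mean does not; inactive means Under half of replicates reach the limit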;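 further: 0% = cytokine-treated negative control wells and 100% = positive control rescue; higher means more ATP so stronger rescue from cytokine killing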
# SKKanGAS inh: S. pyogenes SKKanGAS growth inhibitors in kanamycin, primary screen, streptokinase expression inhibitor project, SKKanGAS strain, BacTiter-Glo luminescence. AID 1662, 2009. inhibition, % at 7.5 µM. 6 h. actives 1.3% (n = 300,000);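 active means mean replicate score, as percent of positive control median, at least 50; inconclusive means mean below 50 but one replicate at or above 50; inactive means mean and every replicate below 50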;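 further: strain carries kanamycin resistance gene driven by streptokinase promoter and grows in 40 µg/ml kanamycin; loss of luminescence reflects streptokinase promoter inhibition or plain growth inhibition; 0% = median of DMSO wells and 100% = positive control at its reference dose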
# CSC inhib: cancer stem cell viability inhibitors, primary screen, luminescence; cancer stem cell-like cells viability; inhibition, % at 7.5 µM; actives 1.1% (n = 300,000); AID 2717, 2010; in the data active means inhibition above about 75%; inconclusive means no clear call, values can overlap the other calls; tested in HMLE shEcad cells
# MPTP block: mitochondrial permeability transition pore inhibitors, primary screen, biochemical, isolated mouse mitochondria, absorbance; Ca2+ swelling absorbance, 30 min; inhibition, % at 10 µM; actives 1.4% (n = 360,000); AID 602449, 2012;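 active means inhibition of 50% or more, scaled per plate between neutral and stimulator controls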;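 further: 0% = DMSO wells given calcium and 100% = 1 mM EGTA wells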
# Mdm2-MdmX conf: Mdm2-MdmX complex disruptors, retested hits, confirmation, luminescence, single concentration; shares compounds with Mdm2 MdmX PPI; Mdm2-MdmX binding, luminescent assay; inhibition, % at 8 µM; actives 55% (n = 10,000); AID 489028, 2010; in the data active means inhibition above about 40%
# Full FLuc ctr: full-length luciferase signal inhibition, confirmation, counter-screen for Mdm2/MdmX interaction inhibitor project, cell-based, single concentration, SaOS-2; shares compounds with Mdm2 MdmX PPI; SaOS-2 full-length luciferase counterscreen, luminescence; inhibition, % at 8 µM; actives 77% (n = 6,200); AID 504607, 2011;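 active means mean inhibition at 8 µM reaching about 37%, which flags the compound as non-specific, limit read from the data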;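 further: p53-null SaOS-2 cells with luciferase driven by a doxycycline-inducible promoter; compound on cells about two nights before reading with doxycycline added after day one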
# Rh123 counter: fluorescence retest of MPTP screen hits in isolated mitochondria, single concentration | shares compounds with MPTP block | membrane potential, Rhodamine 123 fluorescence | inhibition, % at 10 µM | actives 78% (n = 5,000); in the data active means inhibition above about 22%;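 further: 0% = DMSO vehicle and 100% = positive control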
# Starred values were filed as active, the others as inactive; ? = inconclusive; . = no result given. Only some compounds are listed: those with a hit (about 5.4% of all), similar ones and a draw of the others.
SMILES,Calb FLC,Mdm2 MdmX PPI,Beta cell apopt,SKKanGAS inh,CSC inhib,MPTP block,Mdm2-MdmX conf,Full FLuc ctr,Rh123 counter
O=C(NNc1ccccc1Br)C(O)(c1cccc(C(F)(F)F)c1)c1cccc(C(F)(F)F)c1,-4.4,93.6*,124.9*,100.6*,12.0,95.3*,77.9*,87.2*,74.1*
CCc1c(C)n([O-])c2c([n+]1=O)CCC2,-16.7,-20.0,.,-6.5,-7.8,-0.3,.,.,.
COc1ccc(-c2csc(NC(=O)c3ccccc3NS(=O)(=O)c3ccc(F)c(F)c3)n2)cc1,44.8,90.2*,86.7*,84.0*,114.0*,91.8*,90.5*,22.0,1.4
Nc1cc(S(=O)(=O)Nc2ccccc2Cl)ccc1N1CCOCC1,-0.7,-9.4,2.8,3.8,-12.7,27.6,.,.,.
CCN=c1scc(-c2ccc(F)cc2)n1/N=C/c1ccccn1,2.8,-175.1,6.9,0.1,2.9,4.1,.,.,.
CCOc1ccc(Oc2nc(NCC(C)C)nc(OC)n2)nn1,-7.3,21.8,-1.5,-3.3,-19.0,0.7,.,.,.
CC(C)C(=O)NC(=S)N(Cc1ccccc1)Cc1ccccc1,?,-16.2,-0.9,-8.7,-7.0,1.4,.,.,.
Cc1cc(F)ccc1S(=O)(=O)Nc1ccccc1C(=O)Nc1ccccc1-c1nc2ccccc2[nH]1,?,96.2*,116.0*,58.0*,79.0*,72.2*,91.6*,51.0*,68.5*
CCOc1ccc(-c2cnc(NCc3cccc4ccccc34)n2CCOC)cc1,21.3,88.2*,41.0,11.7,45.3,88.9*,25.4,.,97.2*
O=C(Nc1ccc2snnc2c1)Nc1cccc2ccccc12,-5.1,67.0*,40.8,26.0,28.7,106.1*,20.2,.,69.2*
O=C(COc1ncnc2ccccc12)Nc1ccc(Cl)c([N+](=O)[O-])c1,21.8,-8.5,-2.5,-2.1,-3.5,4.9,.,.,.
Cc1ccc2oc(=O)c3cc(C(=O)NCCCN4CC(C)CC(C)C4)sc3c2c1 (configuration not stated),-5.1,50.4*,5.5,3.3,10.7,1.1,16.9,.,.
CCCSc1nnc(NC(=O)Nc2ccc(F)cc2)s1,-8.5,95.2*,46.6,25.0,38.4,85.8*,85.5*,28.5,98.5*
COc1ccc(-n2c(NC(=O)c3ccco3)c(C#N)c3nc4ccccc4nc32)cc1,30.6,0.2,-5.5,26.4,-0.3,3.3,.,.,.
CC(Sc1nc(N)cc(=O)[nH]1)C(=O)NCC(=O)Nc1ccc(F)c(F)c1F (configuration not stated),.,9.1,1.3,.,.,0.1,.,.,.
COc1ccccc1-c1cc(-c2cc(Cl)ccc2O)n[nH]1,-0.7,9.1,13.0,13.9,23.1,-0.1,.,.,.
N=c1c(-c2nc3ccccc3[nH]2)cc(C(=O)c2cccs2)nn1-c1ccccc1,-2.8,56.0*,-5.8,51.1*,-13.5,90.8*,39.7,58.7*,38.5*
COc1ccc(/C=C2/SC(=O)N(CCC(=O)Nc3ccccc3)C2=O)cc1OC,1.1,74.9*,2.6,2.3,1.1,0.6,26.3,81.8*,.
CC(=O)c1c(C)[nH]c(C(=O)OCC(=O)Nc2ccc(C)cc2[N+](=O)[O-])c1C,24.2,51.2*,123.0*,-12.9,-7.8,99.9*,37.3,58.0*,90.3*
COc1ccc2cc(C(C)C(=O)Nc3cccc(S(=O)(=O)N(C)C)c3)ccc2c1 (configuration not stated),-9.6,34.4,.,-1.7,-3.4,1.1,.,.,.
Cn1c(CCc2nc3ccccc3[nH]2)n[nH]c1=S,10.9,14.0,-4.0,-1.6,-15.1,-2.2,.,.,.
CCc1nn(C(C)C(=O)NC2CCCCCC2)c(=O)c2cc3occc3n12 (configuration not stated),8.5,6.5,-5.2,-1.5,-15.9,-2.0,.,.,.
COc1ccccc1-n1c(C)nnc1SCC(=O)Nc1cc(C)cc(C)c1,12.1,-19.6,4.0,-6.7,-2.7,1.7,.,.,.
N#CC1=C(N)Oc2cc(N)ccc2C1c1ccccc1F (configuration not stated),-3.5,55.9*,6.2,6.1,47.7,0.1,51.7*,66.8*,.
CC1CN(S(=O)(=O)c2ccc(NC(=O)c3cc(-c4ccccc4O)n[nH]3)cc2)CC(C)O1 (configuration not stated),53.1,58.0*,8.4,19.0,40.3,79.4*,32.1,.,71.5*
SMILES,Calb FLC,Mdm2 MdmX PPI,Beta cell apopt,SKKanGAS inh,CSC inhib,MPTP block,Mdm2-MdmX conf,Full FLuc ctr,Rh123 counter
CCOC(=O)c1c(-n2cnnn2)sc2c1CCCC2,1.9,-5.3,-1.3,3.5,-12.5,0.4,.,.,.
Cc1cccc(OCCCC(=O)NC2CCCCC2)c1,-10.7,0.2,0.3,-4.3,-6.9,1.1,.,.,.
O=C(Nc1ccc(Cl)cc1)c1csc(-c2ccccc2)n1,-0.1,2.2,-0.2,-9.6,14.0,4.0,.,.,.
O=C(c1ccc(Cl)cc1)C1CCN(Cc2ccccc2)CC1,-9.1,22.3,-2.1,-3.1,-4.5,0.8,.,.,.
O=C(Nc1nc(-c2cc(Cl)sc2Cl)cs1)c1ccc(Br)s1,24.7,79.6*,.,6.0,39.4,103.7*,7.1,.,5.0
CC(C)(C)c1ccc(-c2ccc3c(c2)S(=O)(=O)c2ccccc2C3=O)cc1,6.3,46.4,-1.4,5.9,12.8,4.1,.,.,.
O=C(N/C(=C\c1ccc2c(c1)OCO2)C(=O)N1CCOCC1)c1ccccc1Br,5.6,13.8,-1.9,-3.5,-1.6,-2.2,.,.,.
COc1cc(NC(=O)c2csc(-c3ccncc3)n2)cc(C(=O)Nc2cccc(C(F)(F)F)c2)c1,-8.7,49.9,3.0,36.7,-14.4,1.5,.,.,.
CCCCCCc1cc2cc(-c3nnc(-c4ccccc4O)o3)c(=O)oc2cc1O,19.8,73.2*,106.4*,98.4*,109.5*,103.9*,91.5*,22.4,4.9
OC(COCCOc1ccc(Br)cc1)CN1CCCCC1 (configuration not stated),-1.1,6.5,7.9,-16.3,28.5,0.3,.,.,.
CCN1/C(=C/C(C)=C/c2sc3ccccc3[n+]2CC)Sc2ccccc21,103.1*,97.4*,110.2*,100.5*,143.8*,198.7*,100.2*,15.4,67.8*

# Source: PubChem
